Test results: PubChem BioAssay (Tox21)
Records with an inconclusive call do not appear. Where a call stands in place of a potency, no number is given. A number with no mark means an inactive call. Active and inactive are the calls of the source. Calls come from the whole dose curve; as a rule, active = well fitted cell-killing curve with a large enough effect in the repeat runs; inconclusive = weak or mixed curves, or effect the other way; inactive = flat fitted curve, though single readings scatter.

Legend:
[1] = cAMP Responsive Elements (CRE) small molecule antagonists, cell-based qHTS assay: qHTS cell viability counter screen (AID 2060913); note: nearly all actives have a fitted effect of over 40% in size
Outline: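 Cytotoxicity counter screen multiplexed with the CRE-bla antagonist read: HEK293T cells in DMEM with dialyzed FBS and 25 mM HEPES were treated 3 hrs under 0.25 uM final NKH477, then viability measured by CellTiter-Glo luminescence.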

[2] = cAMP Responsive Elements (CRE) small molecule agonists, cell-based qHTS assay: qHTS cell viability counter screen (AID 2060914);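 note: viability read after 3 h of compound exposure; nearly all actives have a fitted effect of over 50% in size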
Outline: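 Cells are seeded and incubated 18 h, treated with compounds in DMSO for 3 h, read for the bla reporter, then given CellTiter-Glo; luminescence is measured after 30 min at room temperature.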
Potency is the fitted concentration of half-maximal effect.

Row | SMILES | Potency [1] | Potency [2] | viability change, negative = cytotoxic [1] | activity change, negative = cytotoxicity [2]
1 | COC(c1ccccc1)(c1ccccc1)[C@H](Oc1nc(C)cc(C)n1)C(=O)O | inactive | inactive |  | 
2 | c1cc(CN2CCCCC2)cc(OCCCNc2nc3ccccc3s2)c1 | inactive | inactive |  | 
3 | Cc1cccc(C)c1OCC(=O)N[C@@H](Cc1ccccc1)[C@@H](O)C[C@H](Cc1ccccc1)NC(=O)[C@H](C(C)C)N1CCCNC1=O | inactive | inactive |  | 
4 | NC(=O)C1(N2CCCCC2)CCN(CCCC(=O)c2ccc(F)cc2)CC1 | inactive | inactive |  | 
5 | CNCCS(=O)(=O)O | inactive | inactive |  | 
6 | CCCCC1(COC(=O)CCC(=O)O)C(=O)N(c2ccccc2)N(c2ccccc2)C1=O | inactive | inactive |  | 
7 | Nc1cc(Cl)c(N)c(Cl)c1 | inactive | inactive |  | 
8 | C/C(=C(/OCCOc1ccc(Cl)cc1)c1ccc(Cl)cc1Cl)n1ccnc1 | inactive | inactive |  | 
9 | CCC(=O)C1CC(C(C)C)CC=C1C (stereo unspecified) | inactive | inactive |  | 
10 | CC(=O)c1cc2ccccc2s1 | inactive | inactive |  | 
11 | CC/C(=C\C(=N/O)C(N)=O)C(C)[N+](=O)[O-] (stereo unspecified) | inactive | inactive |  | 
12 | Clc1ccc(Cl)c(Cl)c1Cl | inactive | inactive |  | 
13 | CCOC(=O)COc1ccc(C)cc1 | inactive | inactive |  | 
14 | C=C(C)C(=O)OCC(O)COc1ccc(C(C)(C)c2ccc(OCC(O)COC(=O)C(=C)C)cc2)cc1 (stereo unspecified) | 61.1 µM (active) | 61.1 µM (active) |  | 
15 | CCCCC(=O)OCC(=O)[C@H]1[C@H](C)C[C@H]2[C@@H]3C[C@H](F)C4=CC(=O)C=C[C@]4(C)[C@@]3(F)[C@@H](O)C[C@@]21C | inactive | inactive |  | 
16 | CC(C)(CO)COC(=O)C(C)(C)CO | inactive | inactive |  | 
17 | Cc1ncc(CO)c(CO)c1O | inactive | inactive |  | 
18 | Nc1cnn([C@@H]2O[C@H](CO)[C@@H](O)[C@H]2O)c(=O)n1 | inactive | 0.97 µM (active) |  | 
19 | CCN(CC)CCNC(=O)c1cc(Br)c(N)cc1OC | inactive | inactive |  | 
20 | CCCCCCS | inactive | inactive |  | 
21 | OC[C@H]1O[C@@H](O[C@@H]2[C@@H](CO)O[C@](O)(CO)[C@H]2O)[C@H](O)[C@@H](O)[C@H]1O | inactive | inactive |  | 
22 | Clc1cc(Cl)c(Cl)c(Cl)c1Cl | inactive | inactive |  | 
23 | O=C1NCCN1 | inactive | inactive |  | 
24 | CCCCCCCCCCCl | inactive | inactive |  | 
25 | CCCCCCOC(=O)CCCCCCCC(=O)OCCCCCC | inactive | inactive |  | 
26 | ClC(c1ccccc1)(c1ccccc1)c1ccccc1 | inactive | inactive |  | 
27 | CC(=O)OCC1=C(C(=O)O)N2C(=O)[C@@H](NC(=O)CSc3ccncc3)[C@H]2SC1 | inactive | inactive |  | 

Row | SMILES | Potency [1] | Potency [2] | viability change, negative = cytotoxic [1] | activity change, negative = cytotoxicity [2]
28 | CCCCOC(=O)c1ccc(O)cc1 | inactive | inactive |  | 
29 | COC(=O)CCCCCCCC(=O)OC | inactive | inactive |  | 
30 | CC(C)OC(=O)C(C(=O)OC(C)C)=C1SC=CS1 | inactive | inactive |  | 
31 | CCCCCCCCCCC1CO1 (stereo unspecified) | inactive | inactive |  | 
32 | CCCCCCCCC1CCC(=O)O1 (stereo unspecified) | inactive | inactive |  | 
33 | CC(C)=CCC/C(C)=C\CO | inactive | inactive |  | 
34 | CC(=O)NCCCCCC(=O)O | inactive | inactive |  | 
35 | NC(=O)c1ncn([C@@H]2O[C@H](CO)[C@@H](O)[C@H]2O)c1N | inactive | inactive |  | 
36 | CCCC(=O)OCC(COC(=O)CCC)OC(=O)CCC | inactive | inactive |  | 
37 | CC(=O)OCCc1ccccc1 | inactive | inactive |  | 
38 | O=Cc1ccc(Cl)cc1 | inactive | inactive |  | 
39 | C=CC(C)(CCC=C(C)C)OC(=O)CC (stereo unspecified) | inactive | inactive |  | 
40 | CN(C)C | inactive | inactive |  | 
41 | O=S(=O)(O)c1cc(O)ccc1O | inactive | inactive |  | 
42 | Nc1nc(N)c2nc(-c3ccccc3)c(N)nc2n1 | inactive | inactive |  | 
43 | CC(=O)C=O | inactive | inactive |  | 
44 | CN(C)c1ccncc1 | inactive | inactive |  | 
45 | O=C(CCCl)NCc1ccccc1 | inactive | inactive |  | 
46 | C=CC(C)(CCC=C(C)C)OC(=O)/C=C/c1ccccc1 (stereo unspecified) | inactive | inactive |  | 
47 | Cc1cccc(C)c1NC(=O)c1cc(S(N)(=O)=O)c(Cl)cc1O | inactive | inactive |  | 
48 | CCCC(=O)OC(C)(C)Cc1ccccc1 | inactive | inactive |  | 
49 | NS(=O)(=O)O | inactive | inactive |  | 
50 | CCCOC(=O)C(C)O (stereo unspecified) | inactive | inactive |  | 
51 | CN1Cc2cc(C(=O)N3CCC(C4CCNCC4)CC3)ccc2NC(CC(=O)O)C1=O (stereo unspecified) | inactive | inactive |  | 
52 | COC(=O)C(C)Oc1ccc(Oc2ncc(C(F)(F)F)cc2Cl)cc1 (stereo unspecified) | inactive | inactive |  | 
53 | C/C(=C(\CCOP(=O)(O)O)SC(=O)c1ccccc1)N(C=O)Cc1cnc(C)nc1N |  |  | 1.04% [at 8.39 µM] | -13.5% [at 8.39 µM]
